Assay results taken from PubChem BioAssay AID493036 (Sanford-Burnham Center for Chemical Genomics, 2011).
Hit rate of the full screen: of about 330,000 compounds, about 560 (0.17%) were called active.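 The calls were made as follows: active = activation at or above 40% of the spot to cytoplasm intensity ratio, with at least 20 cells analyzed; inconclusive = wells under 20 cells, flagged as cytotoxic or low count; inactive = the rest.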 For the sample, actives were picked, then their nearest neighbours and some compounds at random.

Assays:
[1] = NTR1-driven beta-arrestin-GFP spot formation – imaging, U2OS cells, high content, primary screen (AID 493036); details: agonist mode, measured here: cell count, cytotoxicity flag, at 20 µM;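 as to activation: 0% = DMSO without peptide and 100% = 100 nM NTR1 peptide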
[2] = biological target: Neurotensin receptor type 1 (Homo sapiens) (UniProt P30989); test: as above; details: agonist mode, at 20 µM, stronger effect = higher value
Sequence of Neurotensin receptor type 1 (Homo sapiens) (P30989 whole entry, looked up): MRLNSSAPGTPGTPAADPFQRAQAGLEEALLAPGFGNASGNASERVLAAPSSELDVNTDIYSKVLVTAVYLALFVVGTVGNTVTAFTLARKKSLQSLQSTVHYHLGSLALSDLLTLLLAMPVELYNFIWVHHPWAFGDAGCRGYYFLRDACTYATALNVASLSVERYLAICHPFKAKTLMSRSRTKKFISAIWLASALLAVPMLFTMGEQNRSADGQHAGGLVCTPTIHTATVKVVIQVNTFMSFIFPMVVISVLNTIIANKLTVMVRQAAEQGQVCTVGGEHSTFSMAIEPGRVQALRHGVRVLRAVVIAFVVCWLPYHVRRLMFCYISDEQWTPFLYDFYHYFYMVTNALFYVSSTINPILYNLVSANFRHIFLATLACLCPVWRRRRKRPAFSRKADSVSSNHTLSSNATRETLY

SMILES | cell count [1] | activation [2]
CN(C)CCNC(=O)C(C(=O)c1ccccc1)n1ccccc1=O (configuration not stated) | 94 cells | -1.5% (inactive)
CCOC(=O)/C(=C\c1ccc([N+](=O)[O-])cc1)C(=O)c1cc(C(C)=O)c(Nc2ccccc2)s1 | 50 cells | 49.8% (active)
CC(C)Cn1c(N)c(C(=O)NCc2cccs2)c2nc3ccccc3nc21 | 78 cells | 41.7% (active)
O=C(N/N=C/c1ccc(Cl)cc1)c1nc2ccc([N+](=O)[O-])cc2c(=O)[nH]1 | 101 cells | -0.7% (inactive)
N#CC1(NC(=O)COc2ccc3oc4ccccc4c3c2)CCCCC1 | 33 cells | 0.8% (inactive)
CCCCN1C(=O)c2ccc(C(=O)Nc3ccc(S(=O)(=O)N(C)C)cc3)cc2C1=O | 77 cells | 3.1% (inactive)
CC(C)c1ccc(OCC(O)Cn2cnc3ccccc32)cc1 (configuration not stated) | 46 cells | 0.1% (inactive)
C=CCOc1ccc(/C=C2/C(=O)ON=C2C)cc1OCC | 89 cells | 2.1% (inactive)
CC(C)(C)C(=O)Nc1ccc(C(=O)N/N=C/c2ccccc2OC(=O)c2ccc(Cl)cc2Cl)cc1 | 48 cells | 0.7% (inactive)
CCc1ccccc1NC(=O)/C(=C/c1ccccc1)c1ccccc1 | 63 cells | 6.1% (inactive)
O=C(C(c1ccccc1)c1ccccc1)N1CCN(CC(O)COc2ccccc2)CC1 (configuration not stated) | 88 cells | 0.6% (inactive)
